Measured values: the supplement of paper PMC3545927
Some of the results follow. How many sequences the whole screen found active is unknown.

Target: furin, P09958
Test: furin cleavage Z-score vs untreated control; higher = more cleavage, active = 3.5 or more, inactive = 1 or less, 8 variable residues between constant flanks
In short: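 The cleavage Z-score was derived for purified furin acting on 8-mer peptides held on magnetic beads and fused to a cDNA oligonucleotide. Digests lasted 7.5, 15 or 30 min at 1:10 enzyme:substrate in 50 mM HEPES pH 7.5 with CaCl2 and NaCl. Sequencing counts of released DNA, log-transformed against furin-free reactions, were lowess-adjusted and scaled by median absolute deviation.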

furin, P09958, sequence (P09958 whole entry): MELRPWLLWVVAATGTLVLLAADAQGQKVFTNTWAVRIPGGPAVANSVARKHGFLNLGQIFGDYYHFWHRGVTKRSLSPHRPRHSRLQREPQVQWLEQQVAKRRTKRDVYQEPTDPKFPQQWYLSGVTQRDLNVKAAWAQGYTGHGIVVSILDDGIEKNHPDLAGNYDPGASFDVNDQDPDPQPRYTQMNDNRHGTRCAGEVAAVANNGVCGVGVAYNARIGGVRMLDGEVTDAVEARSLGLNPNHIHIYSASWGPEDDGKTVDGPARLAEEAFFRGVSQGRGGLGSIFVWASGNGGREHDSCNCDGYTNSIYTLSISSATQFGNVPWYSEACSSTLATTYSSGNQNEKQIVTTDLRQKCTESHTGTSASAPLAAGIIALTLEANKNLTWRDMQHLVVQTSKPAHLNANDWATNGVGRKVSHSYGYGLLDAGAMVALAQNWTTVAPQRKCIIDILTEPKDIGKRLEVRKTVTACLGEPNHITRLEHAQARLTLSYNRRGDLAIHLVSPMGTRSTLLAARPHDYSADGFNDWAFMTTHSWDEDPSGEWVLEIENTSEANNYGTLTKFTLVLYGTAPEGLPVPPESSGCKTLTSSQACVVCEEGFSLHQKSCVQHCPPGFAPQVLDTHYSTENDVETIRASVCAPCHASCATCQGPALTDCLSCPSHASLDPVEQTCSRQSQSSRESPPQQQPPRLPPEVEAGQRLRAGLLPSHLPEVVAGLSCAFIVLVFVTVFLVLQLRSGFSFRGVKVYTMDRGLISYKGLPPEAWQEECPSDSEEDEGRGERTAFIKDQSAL

## CAQYFLTRVEAGNASASA [HC584]
7.5 min
  furin cleavage Z-score: -0.544 (inactive)
15 min
  furin cleavage Z-score: -0.576 (inactive)
30 min
  furin cleavage Z-score: 0.581 (inactive)

## CADHLEFWEGAGNASASA [HC937]
7.5 min
  furin cleavage Z-score: 0.211 (inactive)
15 min
  furin cleavage Z-score: -1.35 (inactive)
30 min
  furin cleavage Z-score: 0.811 (inactive)

## CATVPCHRPSAGNASASA [HC2318]
7.5 min
  furin cleavage Z-score: -1.23 (inactive)
15 min
  furin cleavage Z-score: 0.611 (inactive)
30 min
  furin cleavage Z-score: 0.585 (inactive)

## CASFGSSSTSAGNASASA [HC1336]
7.5 min
  furin cleavage Z-score: -0.845 (inactive)
15 min
  furin cleavage Z-score: -1.34 (inactive)
30 min
  furin cleavage Z-score: 0.561 (inactive)

## CAPCGIVPAKAGNASASA [HC407]
7.5 min
  furin cleavage Z-score: 0.926 (inactive)
15 min
  furin cleavage Z-score: 0.441 (inactive)
30 min
  furin cleavage Z-score: 0.898 (inactive)

## CAITPCSGSWAGNASASA [HC1824]
7.5 min
  furin cleavage Z-score: -0.759 (inactive)
15 min
  furin cleavage Z-score: -0.739 (inactive)
30 min
  furin cleavage Z-score: -0.66 (inactive)

## CARPKRRKPRAGNASASA [FS-3017]
7.5 min
  furin cleavage Z-score: 6.7 (active)
15 min
  furin cleavage Z-score: 9.47 (active)
30 min
  furin cleavage Z-score: 8.98 (active)

## CAEVITSTWVAGNASASA [HC2184]
7.5 min
  furin cleavage Z-score: -0.201 (inactive)
15 min
  furin cleavage Z-score: -0.151 (inactive)
30 min
  furin cleavage Z-score: 0.767 (inactive)

## CAMEECKQHLAGNASASA [HC31]
7.5 min
  furin cleavage Z-score: 0.641 (inactive)
15 min
  furin cleavage Z-score: 0.811 (inactive)
30 min
  furin cleavage Z-score: 0.523 (inactive)

## CACVWRRKRKAGNASASA [FS-324]
7.5 min
  furin cleavage Z-score: 4.9 (active)
15 min
  furin cleavage Z-score: 7.08 (active)
30 min
  furin cleavage Z-score: 5.25 (active)

## CADIHRNKRKAGNASASA [FS-408]
7.5 min
  furin cleavage Z-score: 0.37 (inactive)
15 min
  furin cleavage Z-score: 0.486 (inactive)
30 min
  furin cleavage Z-score: 2.04

## CADVPCHRPSAGNASASA [HC2311]
7.5 min
  furin cleavage Z-score: 0.698 (inactive)
15 min
  furin cleavage Z-score: 1.24
30 min
  furin cleavage Z-score: 0.271 (inactive)

## CARSARRKRKAGNASASA [FS-1610]
7.5 min
  furin cleavage Z-score: 9.41 (active)
15 min
  furin cleavage Z-score: 11.4 (active)
30 min
  furin cleavage Z-score: 7.56 (active)

## CADVPRRKRKAGNASASA [FS-1316]
7.5 min
  furin cleavage Z-score: 7.09 (active)
15 min
  furin cleavage Z-score: 7.66 (active)
30 min
  furin cleavage Z-score: 8.13 (active)

## CARSACQRQKAGNASASA [HC1392]
7.5 min
  furin cleavage Z-score: 0.38 (inactive)
15 min
  furin cleavage Z-score: -0.49 (inactive)
30 min
  furin cleavage Z-score: 1.17

## CAPREVPCHRAGNASASA [HC2439]
7.5 min
  furin cleavage Z-score: -1.48 (inactive)
15 min
  furin cleavage Z-score: 1.55
30 min
  furin cleavage Z-score: -0.302 (inactive)

## CAWDVVCCSMAGNASASA [HC2108]
7.5 min
  furin cleavage Z-score: 0.349 (inactive)
15 min
  furin cleavage Z-score: -0.375 (inactive)
30 min
  furin cleavage Z-score: 0.29 (inactive)

## CARGPRARRSAGNASASA [FS-855]
7.5 min
  furin cleavage Z-score: 7.87 (active)
15 min
  furin cleavage Z-score: 7.54 (active)
30 min
  furin cleavage Z-score: 4.95 (active)

## CARGPRRRRSAGNASASA [FS-856]
7.5 min
  furin cleavage Z-score: 11.2 (active)
15 min
  furin cleavage Z-score: 10 (active)
30 min
  furin cleavage Z-score: 7.78 (active)

## CARGPRRASAAGNASASA [FS-1711]
7.5 min
  furin cleavage Z-score: -0.617 (inactive)
15 min
  furin cleavage Z-score: -0.431 (inactive)
30 min
  furin cleavage Z-score: -0.848 (inactive)

## CADSGGARRSAGNASASA [FS-226]
7.5 min
  furin cleavage Z-score: -0.625 (inactive)
15 min
  furin cleavage Z-score: -0.697 (inactive)
30 min
  furin cleavage Z-score: -0.757 (inactive)

## CARAKRVSWDAGNASASA [FS-1681]
7.5 min
  furin cleavage Z-score: -0.617 (inactive)
15 min
  furin cleavage Z-score: 0.099 (inactive)
30 min
  furin cleavage Z-score: 0.302 (inactive)

## CASTPCSASLAGNASASA [HC2557]
7.5 min
  furin cleavage Z-score: 0.819 (inactive)
15 min
  furin cleavage Z-score: 0.0223 (inactive)
30 min
  furin cleavage Z-score: 0.939 (inactive)

## CARAKRFVSIAGNASASA [FS-1993]
7.5 min
  furin cleavage Z-score: 4.74 (active)
15 min
  furin cleavage Z-score: 4.17 (active)
30 min
  furin cleavage Z-score: 5.92 (active)
